About 320 (15%) of roughly 2,100 compounds were called active. About 52% were inconclusive and are not listed. Calls come from the whole dose curve; as a rule, active = well fitted cell-killing curve with a large enough effect; inconclusive = small, poorly fitted or top-dose-only effect, or effect the other way; inactive = flat fitted curve, though single readings scatter. The list shows a part of the results. Entries that show only a call come without a potency.

The results in this text go back to PubChem BioAssay AID1745849 (National Center for Advancing Translational Sciences (NCATS), 2022).
Potency is the fitted concentration of half-maximal effect.

The assay can be described thus: Viability Counterscreen for CMV-Luciferase Assay of Inhibitors of ATXN expression. Note: nearly all actives have a fitted effect of over 55% in size. The following applies: HEK-293 CMV-luciferase cells viability, protease fluorescence, 24 h. The text has this:
PI: Daniel Scoles Ph.D. University of Utah School of Medicine, Salt Lake City, Utah MLPCN Grant: NS073009 Spinocerebellar ataxia type 2 (SCA2) is a multisystem neurodegenerative disease caused by a dominantly acting mutation leading to expansion of a polyQ domain in the ataxin-2 protein (ATXN2). SCA2 patients develop progressive ataxia and later lose function in other neuronal systems. Prominent parkinsonian signs develop in some patients. Like many neurodegenerative disorders, no symptomatic or disease-modifying treatments are known. The primary objective of the proposed research is to identify compounds inhibiting ATXN2 expression and to test them for efficacy in SCA2 mouse models. We have developed a cell-based assay paired with an in vivo mouse model using identical luciferase expression constructs. This approach takes advantage of an ATXN2-luciferase transgene, with the luciferase gene flanked by the upstream and downstream portions of the ATXN2 gene. Here we describe a 5-7 dose quantitative high thoroughput screen (qHTS) for compounds lowering ATXN2 expression. We screened the NIH Molecular Libraries Small Molecule Repository (MLSMR) and NCGC's mechanistically annotated (MIPE) and drug repurposing (NPC) collections of compounds for lowering expression of an ATXN2-luciferase reporter in HEK-293 cells. The assay is a multiplexed cell viability assay to ensure target reduction in the absence of cytotoxicity. Secondary qHTS assays included a CMV-luciferase reporter expressed in HEK-293 cells as well as a biochemical assay using recombinant luciferase to detect inhibitors of the reporter enzyme. Compounds that inhibit ATXN2 expression but is not cytotoxic were selected for confirmatory and secondary screens.
PROTOCOL TABLE (as described by Inglese J, Shamu CE and Guy RK. 2007) SEQUENCE No. (e.g., 1, 2, 3, etc.); […] (e.g., Cells, Incubation, Reagent, etc.); VALUE; DESCRIPTION. 1; Cells; 4 uL; white, solid bottom, 1536-well Greiner assay plate. 2; Incubation; 2 hr; 37 degree C in 5% humidified CO2. 3; Compounds; 23 nL; Kalypsis pintool (Wako USA) equipped with a 1536-well pin head. 4; Incubation; 24 hr; 37 degree C in 5% humidfified CO2. 5; Reagent; 1 uL; Gly-Phe-7-Amino-4-trifluoromethylcoumarin. 6; Incubation; 30 min; 37 degree C in 5% humidfified CO2. 7; Detection; Fluorescence; Viewlux plate reader (PerkinElmer). 8; Reagent; 3 uL; SteadyGlo luciferase solution (Promega). 9; Incubation; 5 min; room temperature. 10; Detection; Luminescence; ViewLux plate reader (PerkinElmer). NOTES (numbers refer to Sequence numbers above) 1. HEK-293 cells expressing CMV-luciferase reporter (designated as SC cells) were suspended in phenol-red free DMEM and dispensed in assay plates using a Multidrop Combi dispenser (Thermo Fisher Scientific). 2. Assay plates were incubated. Evaporation was prevented by covering assay plates with metal lids containing holes to allow gas diffusion. 3. Compounds were added in a dose response manner with the final concentrations of 57, 11.4, 2.28, 0.46, 0.091, 0.018, 0.0037 uM. Vehicle-only plates, with DMSO being pin-transferred to columns 5-48, were inserted uniformly at the beginning and the end of each library to monitor and record any shifts in assay performance. 5. 125 uM Gly-Phe-7-Amino-4-trifluoromethylcoumarin (MP Biomedicals) working concentration was used at a final concentration of 25 uM. 7. To assess cell viability; the assay plates were read using the ViewLux high-throughput CCD imager (PerkinElmer), wherein single end-point fluorescence measurement was acquired (excitation 405/10; emission 540/25 nm). 8. Detection reagent SteadyGlo Luciferase (Promega) was added to the assay plate. 10. Luminescence is then measured on the ViewLux imager equipped with a clear emission filter using a 2 sec exposure. […]
As for `CC(=O)N1CCN(c2ccc(Oc3ccc([N+](=O)[O-])c(C(F)(F)F)c3)cc2)CC1`, the Potency result was “inactive”.
To `Cc1c(N=C2C=CC(=O)c3ccccc32)c(=O)n(-c2ccccc2)n1C` belongs 28.2 µM (active).
To `Cc1cc(Oc2ccc(Cl)cc2)nc(-c2ccccn2)n1` belongs “inactive”; to `CCOCCn1ccc2c(OCC(=O)Nc3ccc(OC)c(OC)c3)cccc2c1=O`, “inactive”.
Under `CCCC(=O)Nc1ccc2nc(SCC(=O)N3CCCC3)sc2c1` stands “inactive”; under `CCOC(=O)c1c(C)sc2c1N(C(=O)CN(CC)CC)c1cc(Cl)ccc1S2`, 15.8 µM (active); under `COc1cc(OC)cc(-c2cc3nc(C)c(CCC(=O)NCc4ccccc4)c(C)n3n2)c1`, “inactive”.
On to `OCCN(Cc1ccccc1)CC(O)COc1ccc(-c2ccccc2)cc1` (stereo not drawn), for which the Potency entry is “inactive”.
To `Cc1cccn2c(Nc3ccccc3)c(-c3ccccn3)nc12` belongs “inactive”; to `Oc1c(C(Nc2cccc(C(F)(F)F)c2)c2cccnc2)ccc2cccnc12` (stereo not drawn), “inactive”; to `COc1ccccc1C(=O)NNC(=O)c1nn(Cc2ccccc2)c(=O)c2ccccc12`, 22.4 µM (active).
To `Cc1ccc2[nH]c(O)c(N=NC(=O)C3CC3c3ccccc3)c2c1Br` (stereo not drawn) belongs “inactive”.
Under `CCN1CCS/C1=C\C=C\C1=[N+](CC)CCS1` stands 15.8 µM (active); under `Cc1ccc(NC(=O)C2CCN(S(=O)(=O)c3ccc(N4CCCC4=O)cc3)CC2)cc1Cl`, “inactive”; under `O=C(Nc1nc(-c2ccccn2)cs1)c1ccccc1-n1cnnn1`, 7.94 µM (active).
For the molecule `CC(C)C(CCNCc1ccccn1)c1ccc(Cl)cc1` (stereo not drawn), the Potency result was “inactive”.
To `Cn1c(SCC(=O)N/N=C/c2ccc([N+](=O)[O-])s2)nnc1-c1ccccc1` belongs 20 µM (active); to `COc1cc(/C=C/c2ccc3cccc(O)c3n2)cc(OC)c1OC`, “inactive”.
Under `O=C1/C(=C/c2ccncc2)CCC/C1=C\c1ccncc1` stands 5.62 µM (active).
To `COc1cc(OC)c(OC)cc1/C=C1\CC(C)C/C(=C\c2cc(OC)c(OC)cc2OC)C1=O` (stereo not drawn) belongs “inactive”; to `CCOC(=O)N(C)c1c(CC)nc2c(OCc3ccccc3OC)cccn12`, “inactive”; to `Cc1ccc2c(Cl)cc(Cl)c(O)c2n1`, “inactive”.
With `O=C(c1ccc(S(=O)(=O)c2cccc(Cl)c2)c([N+](=O)[O-])c1)N1CCN(Cc2ccccc2)CC1`, the Potency is 15.8 µM (active).
To `Cc1ccc(F)cc1-c1cc2nc(NCCCN(C)C)n(C)c(=O)c2s1` belongs “inactive”.
To `Cc1onc(-c2ccccc2)c1C(=O)Nc1ccc(S(=O)(=O)NC(C)(C)C)cc1` belongs “inactive”.
Under `Cc1ccc(C(=O)N2CCN(c3ccc(NC(=S)NC(=O)c4cccs4)cc3)CC2)cc1` stands “inactive”; under `Cc1cccc(/C=C/C(=O)c2ccc([N+](=O)[O-])o2)c1`, 3.16 µM (active); under `COC(=O)c1sc(NC(=O)c2ccc(OC)cc2OC)nc1C`, “inactive”.
As to `Cn1c(=O)c2c(nc(CN3CCN(Cc4ccccc4)CC3)n2Cc2ccc(Cl)cc2)n(C)c1=O`, the Potency is 25.1 µM (active).
To `CC(=O)NC(c1ccco1)c1ccc2cccnc2c1O` (stereo not drawn) belongs “inactive”; to `Cc1ccnc(NC(=O)CCCc2c[nH]c3ccccc23)c1`, “inactive”.
Under `CCc1nc2c(OCCOc3ccc(F)cc3)cccn2c1N(C=O)Cc1ccc(OC)cc1` stands “inactive”; under `COc1ccc2c(Cl)c(C(=O)NN)sc2c1`, “inactive”; under `Cc1occc1C(=O)N/N=C/c1c(O)ccc2ccccc12`, “inactive”.
Under `N#C/C(=C\Nc1ccc2cn[nH]c2c1)c1nc(-c2ccc(Cl)cc2)cs1` stands “inactive”; under `O=C(Nc1ccc(Cl)cc1)Nc1ccc(N2CCCC2)c(S(=O)(=O)Nc2ccccc2Cl)c1`, 7.94 µM (active); under `CS(=O)(=O)N(CC(O)CON=C1c2ccccc2-c2ccccc21)c1ccc(F)cc1` (stereo not drawn), “inactive”.
Take `N#C/C(=C/c1ccc(Sc2nc3ccccc3[nH]2)o1)c1cccc(F)c1`: the Potency result is “inactive”.
Under `Cc1ccsc1/C=C/C1=Cc2c(sc(NC(=O)CSc3n[nH]c(N)n3)c2C#N)C(C)(C)C1` stands “inactive”; under `CCCCC(=O)NNC(=S)NC(=O)c1ccc(C)cc1`, “inactive”; under `CC(=O)c1cccc(NC(=O)c2cccc3c(-c4cccc(C(N)=O)c4)coc23)c1`, 11.2 µM (active).
To `COC(=O)N/N=C/c1cn(CC(C)COc2ccccc2)c2ccccc12` (stereo not drawn) belongs “inactive”.
To `CCc1ccc(-c2nc(CS(=O)CC(=O)NCc3ccco3)c(C)o2)cc1` (stereo not drawn) belongs “inactive”; to `NC(N)=N/N=C/c1ccc2cccc(OCc3ccccc3)c2n1`, 14.1 µM (active); to `CCC1=C(CC2NCCc3ccccc32)CC2c3cc(OC)c(OC)cc3CCN2C1` (stereo not drawn), 10 µM (active).
For the molecule `Cc1ccnc(NC(=O)C2CCN(S(=O)(=O)c3c(C)c(C)cc(C)c3C)CC2)c1`, the Potency was 15.8 µM (active).
For the molecule `CC(=O)NC(C)c1cc(Cl)c2cccnc2c1O` (stereo not drawn), the Potency entry was “inactive”.
Under `O=C(Nc1nnc(C2CC2)o1)c1ccc(S(=O)(=O)N2CCCc3ccccc32)cc1` stands 11.2 µM (active); under `Cc1csc(NC(=O)COCC(=O)O)c1-c1nc2ccccc2s1`, “inactive”; under `COc1cccc(/C=N/n2c(N)c(S(=O)(=O)c3cccs3)c3nc4ccccc4nc32)c1OC`, 14.1 µM (active).
To `COc1cccc(-c2sc3ccccc3c2-c2ccc(OCCN3CCCC3)cc2)c1` belongs “inactive”.
Under `OC(c1cc(F)cc(Cl)c1)c1ncc(-c2cccc(C(F)(F)F)c2)[nH]1` (stereo not drawn) stands “inactive”.
As for `O=C(Nc1ccc(NC(=O)c2ccc(Cl)cc2Cl)cc1)c1cccs1`, the Potency entry was “inactive”.
As for `Cc1ccc(CN(C)C(=O)CN2C(=O)NC(c3ccccc3)(c3ccccc3)C2=O)c(C)c1`, the Potency result was “inactive”.
`COc1ccc(-n2nc(C(=O)NCC(=O)Nc3cccc(Cl)c3)c3ccccc3c2=O)cc1OC`: the Potency result was “inactive”.
Under `CC(C)(C)c1ccc(OCCn2nc(C(=O)O)c3ccccc3c2=O)cc1` stands “inactive”; under `CC[C@H]1CN2CCc3cc(OC)c(OC)cc3C2C[C@@H]1C[C@H]1NCCc2cc(OC)c(OC)cc21` (stereo partly drawn), 0.316 µM (active); under `CCN(c1ccccc1)S(=O)(=O)c1ccc(C(=O)N(CCCN(C)C)c2nc3c(C)cccc3s2)cc1`, 28.2 µM (active).
Under `CC(C)=CCc1ccc(O)c(=O)cc1C(C)C` stands “inactive”.
Under `O=C(Cn1cnc([N+](=O)[O-])c1)Nc1cc(Oc2ccc(Cl)cc2Cl)cc([N+](=O)[O-])c1` stands “inactive”; under `Cc1ccc(S(=O)(=O)c2nc(S(C)(=O)=O)sc2N2CCCCC2C)cc1` (stereo not drawn), “inactive”.
As for `Cc1onc(-c2c(F)cccc2Cl)c1C(=O)Nc1nnc(C(F)(F)F)s1`, the Potency entry was “inactive”.
To `NC(c1ccccc1)c1csc(NC(=O)Nc2ccccc2Oc2ccccc2)n1` (stereo not drawn) belongs “inactive”.
